Out of some 5,500 compounds screened, about 2,000 (36%) were called active. Inconclusive results (about 18%) are left out. No stated cut-off is given here; in the data, active means normalized growth mostly below about 0.91 (no sharp cut-off); inconclusive means no clear call, values can overlap the other calls; inactive means mostly above about 0.92. This is one part of the list.
Experiment: chemical genetic growth profiling, strain panel (AID 1159580);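 further: tested at 20 µM; growth read once vehicle control cultures reached saturation at 30 °C; 1 = growth at the plate median or of vehicle wells; lower values mean less growth of the strain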
Details: growth OD

Measured: normalized growth

CC(=O)OCC(=O)[C@@]1(O)CCC2C3CCC4=CC(=O)CC[C@]4(C)[C@@]3(F)[C@@H](O)C[C@@]21C (stereo partly specified)
inactive: S. cerevisiae deletion strains, locus YJR066W, strain TOR1, hits give low values 0.939 | S. cerevisiae deletion strains, locus YKL009W, strain mrt4, hits give low values 0.973 | S. cerevisiae deletion strains, locus YKL068W, hits give low values 1.01 | S. cerevisiae deletion strains, locus YKL085W, strain MDH1 (second series), hits give low values 1.01 | S. cerevisiae deletion strains, locus YKL085W, strain MDH1, hits give low values 1.01 | S. cerevisiae deletion strains, locus YKL160W, strain elf1, hits give low values 1.03 | S. cerevisiae deletion strains, locus YKL190W, strain CNB1, hits give low values 1 | S. cerevisiae deletion strains, locus YKR001C, strain vps1, hits give low values 0.987 | S. cerevisiae deletion strains, locus YKR026C, strain gcn3, hits give low values 1.02 | S. cerevisiae deletion strains, locus YKR091W, strain srl3, hits give low values 1 | S. cerevisiae deletion strains, locus YLL001W, strain dnm1, hits give low values 1.03 | S. cerevisiae deletion strains, locus YLL026W, hits give low values 1.01 | S. cerevisiae deletion strains, locus YLL041C, strain sdh2, hits give low values 1.01 | S. cerevisiae deletion strains, locus YLR027C, strain aat2, hits give low values 1.02 | S. cerevisiae deletion strains, locus YLR039C, strain RIC1, hits give low values 1.04 | S. cerevisiae deletion strains, locus YLR058C, strain SHM2, hits give low values 1.01 | S. cerevisiae deletion strains, locus YLR102C, strain apc9, hits give low values 1.01 | S. cerevisiae deletion strains, locus YLR113W, strain HOG1, hits give low values 0.992 | S. cerevisiae deletion strains, locus YLR221C, strain rsa3, hits give low values 1.02 | S. cerevisiae deletion strains, locus YLR258W, strain gsy2, hits give low values 1.01 | S. cerevisiae deletion strains, locus YLR262C, strain YPT6 (second series), hits give low values 1.03 | S. cerevisiae deletion strains, locus YLR262C, strain YPT6, hits give low values 1.01 | S. cerevisiae deletion strains, locus YLR268W, strain sec22, hits give low values 0.985 | S. cerevisiae deletion strains, locus YLR320W, strain mms22, hits give low values 1.05 | S. cerevisiae deletion strains, locus YLR330W, strain CHS5, hits give low values 1.01 | S. cerevisiae deletion strains, locus YLR342W, strain FKS1 (second series), hits give low values 1.02 | S. cerevisiae deletion strains, locus YLR342W, strain FKS1, hits give low values 1.01 | S. cerevisiae deletion strains, locus YLR357W, strain rsc2, hits give low values 1.01 | S. cerevisiae deletion strains, locus YLR370C, strain arc18, hits give low values 1.02 | S. cerevisiae deletion strains, locus YLR371W, strain rom2, hits give low values 1 | S. cerevisiae deletion strains, locus YLR384C, strain iki3, hits give low values 1.02 | S. cerevisiae deletion strains, locus YLR418C, strain cdc73, hits give low values 1.01 | S. cerevisiae deletion strains, locus YML016C, strain PPZ1, hits give low values 1 | S. cerevisiae deletion strains, locus YML032C, strain rad52, hits give low values 0.992 | S. cerevisiae deletion strains, locus YML120C, strain ndi1, hits give low values 1.03 | S. cerevisiae deletion strains, locus YML124C, strain tub3, hits give low values 1.01 | S. cerevisiae deletion strains, locus YMR058W, strain fet3, hits give low values 1.02 | S. cerevisiae deletion strains, locus YMR078C, strain ctf18, hits give low values 1.01 | S. cerevisiae deletion strains, locus YMR125W, strain sto1, hits give low values 1.01 | S. cerevisiae deletion strains, locus YMR129W, hits give low values 1.01 | S. cerevisiae deletion strains, locus YMR205C, strain PFK2, hits give low values 1.02 | S. cerevisiae deletion strains, locus YMR223W, strain ubp8, hits give low values 1.03 | S. cerevisiae deletion strains, locus YMR231W, strain pep5, hits give low values 1.01 | S. cerevisiae deletion strains, locus YMR307W, strain GAS1, hits give low values 1.01 | S. cerevisiae deletion strains, locus YNL067W, strain RPL9B, hits give low values 0.998 | S. cerevisiae deletion strains, locus YNL071W, strain lat1, hits give low values 1.02 | S. cerevisiae deletion strains, locus YNL128W, strain TEP1, hits give low values 1.02 | S. cerevisiae deletion strains, locus YNL153C, strain GIM3, hits give low values 1.01 | S. cerevisiae deletion strains, locus YNL183C, strain NPR1, hits give low values 0.957 | S. cerevisiae deletion strains, locus YNL209W, strain ssb2, hits give low values 1.01 | S. cerevisiae deletion strains, locus YNL233W, strain BNI4, hits give low values 1 | S. cerevisiae deletion strains, locus YNL248C, strain rpa49, hits give low values 1.02 | S. cerevisiae deletion strains, locus YNL271C, strain bni1, hits give low values 1.01 | S. cerevisiae deletion strains, locus YNL298W, strain CLA4, hits give low values 0.986 | S. cerevisiae deletion strains, locus YNL307C, strain MCK1, hits give low values 1.02 | S. cerevisiae deletion strains, locus YNL322C, strain KRE1 (second series), hits give low values 1.02 | S. cerevisiae deletion strains, locus YNR049C, strain mso1, hits give low values 1.01 | S. cerevisiae deletion strains, locus YNR052C, strain pop2, hits give low values 1 | S. cerevisiae deletion strains, locus YOL012C, strain htz1 0.967 | S. cerevisiae deletion strains, locus YOL147C, strain pex11, hits give low values 1 | S. cerevisiae deletion strains, locus YOR001W, strain rrp6, hits give low values 1 | S. cerevisiae deletion strains, locus YOR061W, strain CKA2, hits give low values 1.01 | S. cerevisiae deletion strains, locus YOR069W, strain VPS5, hits give low values 1.01 | S. cerevisiae deletion strains, locus YOR070C, strain gyp1, hits give low values 1.03 | S. cerevisiae deletion strains, locus YOR080W, strain dia2, hits give low values 1.01 | S. cerevisiae deletion strains, locus YOR083W, strain WHI5, hits give low values 1.03 | S. cerevisiae deletion strains, locus YOR106W, strain vam3, hits give low values 1.03 | S. cerevisiae deletion strains, locus YOR136W, strain idh2, hits give low values 0.989 | S. cerevisiae deletion strains, locus YOR144C, strain elg1, hits give low values 1 | S. cerevisiae deletion strains, locus YOR184W, strain ser1, hits give low values 0.997 | S. cerevisiae deletion strains, locus YOR231W, strain MKK1, hits give low values 1 | S. cerevisiae deletion strains, locus YOR265W, strain rbl2, hits give low values 1.02 | S. cerevisiae deletion strains, locus YOR270C, strain vph1, hits give low values 1.03 | S. cerevisiae deletion strains, locus YOR290C, strain snf2, hits give low values 0.997 | S. cerevisiae deletion strains, locus YOR316C, strain cot1, hits give low values 1.01 | S. cerevisiae deletion strains, locus YPL051W, strain arl3, hits give low values 1.04 | S. cerevisiae deletion strains, locus YPL078C, strain atp4, hits give low values 1.02 | S. cerevisiae deletion strains, locus YPL106C, strain sse1, hits give low values 1.02 | S. cerevisiae deletion strains, locus YPL240C, strain hsp82, hits give low values 0.994 | S. cerevisiae deletion strains, locus YPL256C, strain CLN2, hits give low values 1 | S. cerevisiae deletion strains, locus YPR119W, strain clb2, hits give low values 0.997 | S. cerevisiae deletion strains, locus YPR141C, strain kar3, hits give low values 1 | S. cerevisiae deletion strains, locus YPR163C, strain tif3, hits give low values 1 | S. cerevisiae deletion strains, locus YPR167C, strain met16, hits give low values 0.999 | S. cerevisiae deletion strains, strain wtn01, hits give low values 0.995 | S. cerevisiae strains, strain wild type, hits give low values 1.01

From PubChem BioAssay AID1159580 (chemical genetic matrix, 2015)
